Results from the OligoGym collection.

Each sequence was assayed against ANAPC5 (assay: pooled miR-30 sensor sort-seq; sequence = guide strand). Conditions: shRNA.
Also: reference of the scale not given here.

Sequence | sensor-assay potency score (higher = more potent)
TTTTTGATCACATAACATCCAT | 0.00973
TACAGTTTAAACACTTGGCTGA | 0.833
TTGAACTGAAAACATCTTGGAC | -0.413
TTGTTTTGTGAACCTCTGGTTC | -0.673

The sequences below were run against ANGPTL1 in the same assay as above. Conditions: shRNA.

Sequence | sensor-assay potency score (higher = more potent)
TTGCAGAACATCTATCTCCCGC | 0.289
TTTTGCTTGCTGACAGTCTTTG | -0.992
TTTAATGGTACTTGCATCTTGC | 0.613
TAAATTGTTAAGTATCTTGAAC | -0.687
TAGACTTTTTTATCACTCCAGT | -0.73
TTAAATCTCTGGGATAACCTGG | -0.522
TTGATTGCTAAGCATATAGATA | -1.25
TATAGAGTTGAGTAACACGAGA | -1.16
TAATTTTGAATTGTCCACCTCT | 0.889
TCCATCTACATCCACCACCAGT | -1.83
ATAACTTGTAATTATCTTGATT | -0.722

What follows are sequences tested against ANGPTL3 in the same assay as above. Conditions: shRNA.

Sequence | sensor-assay potency score (higher = more potent)
TTTGTGATCCATCTATTCGATG | -1.29
TAGAATTTTTTCTTCTAGGAGG | -0.766
TCGTCTAACATAGCAAATCTTG | -1.34
TATAACATCACAGTAGACATGA | 0.929
TTATAGAGTATAACCTTCCATT | -0.924
TTACATCGTCTAACATAGCAAA | -1.16
TTGACTTGTAGTTTATATGTAG | 0.386
TTTATATGTAGTTCTTCTCAGT | -0.38
TAATGTTTGTTGTCTTTCCAGT | -0.418
TTAATGTCCATGGACTACCTGA | -0.665
TTGAATACTAGTCCTTCTGAGC | -0.706
TTCTTTTATTTGACTATGCTGT | -0.537

What follows are sequences tested against ANG in the same assay as above. Conditions: shRNA.

Sequence | sensor-assay potency score (higher = more potent)
TCTGTGAGGGTTTCCATTCTTG | -0.487
TTGTTGCCATGAATAAATGTGT | -0.656
TTCACAGTATCTGTCATCCCGG | -0.736
TTTCTCTGTGAGGGTTTCCATT | -0.964
TTCTTAGGTTTTCTCTGTGAGG | -0.88
TTGTTTTCACAGATGGCCTTGA | 0.228
TGTACCTGGAGTTATCCTGAGC | -1.14
AAGACTTGCTTATTCTTAGGTT | 0.22
TTCACAAGCAACAACAACGTTT | -0.418
TCACAAGCAACAACAACGTTTC | -0.587
TCACAGATGGCCTTGATGCTGC | -0.333
TTTCACAGTATCTGTCATCCCG | 0.634
AATGTGTTGATGTCTTTGCAGG | -1.22
